# The entries come from a sample that favours hits as a whole.
# NOMO-1 viab = STK33 inhibitor candidate reducing NOMO-1 cell viability; NOMO-1 AML viability, CellTiter-Glo luminescence, 72 h; inhibition, % (no concentration beside the values); 37,000 compounds, 7.5% hits; AID 2330; in the data active means inhibition above about 80%; inconclusive means no clear call, values can overlap the other calls
# STK33 kin inh = inhibitors of human STK33 kinase | AID 2322 | Q9BYT3 | inhibition, % at 12.5 µM | ADP-Glo luminescence, MBP substrate | 27,000 compounds, 0.44% hits; in the data active means inhibition above about 20%; inconclusive means no clear call, values can overlap the other calls
# Target sequence (Q9BYT3 whole entry, looked up): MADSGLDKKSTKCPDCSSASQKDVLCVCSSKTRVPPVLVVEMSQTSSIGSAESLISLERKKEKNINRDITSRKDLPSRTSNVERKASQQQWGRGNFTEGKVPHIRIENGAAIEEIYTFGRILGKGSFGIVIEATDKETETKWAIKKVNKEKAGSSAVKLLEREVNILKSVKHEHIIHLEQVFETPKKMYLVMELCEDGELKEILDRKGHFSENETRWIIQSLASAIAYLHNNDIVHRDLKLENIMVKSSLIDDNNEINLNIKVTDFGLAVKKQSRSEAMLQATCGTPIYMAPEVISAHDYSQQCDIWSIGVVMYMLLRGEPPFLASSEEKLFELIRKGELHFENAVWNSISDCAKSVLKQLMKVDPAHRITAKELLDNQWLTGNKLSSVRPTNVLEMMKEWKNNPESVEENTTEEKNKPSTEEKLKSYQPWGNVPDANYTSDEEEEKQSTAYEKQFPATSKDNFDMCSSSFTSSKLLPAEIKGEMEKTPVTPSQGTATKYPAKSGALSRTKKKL
# PD-1 reverse act = reversal of PD-1 mediated T-cell inhibition. AID 2316. 29,000 tested, under 10 active. activation, % (concentration not given with the values). primary human CD4 T cells, PD-L1 beads, CellTiter-Glo 96 h; call rule not given here;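 further: 0% = median vehicle wells and 100% = positive control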
# Active calls of the source: *; ? = inconclusive; / = not tested or not shown.
SMILES,NOMO-1 viab,STK33 kin inh,PD-1 reverse act
O=C1C(=O)N(Cc2ccco2)C(c2cccc(Oc3ccccc3)c2)C1C(=O)c1cccs1 (stereo not drawn),9,0,2
COc1ccc(-c2cc(=O)c3c(O)cc(O)cc3o2)cc1,-4,25*,/
COc1ccccc1OCC(=O)Nc1cccc(-c2nnc(-c3ccccc3)o2)c1,-19,15,1
COc1ccc(NC(=O)Nc2ccc3c(c2)C(=O)N([C@@H](C)CO)C[C@@H](C)[C@@H](CN(C)Cc2ccc(C(F)(F)F)cc2)O3)cc1,?,0,0
C[C@H](CO)N1C[C@H](C)[C@H](CN(C)Cc2ccc(C(=O)Nc3ccccc3N)cc2)Oc2c(NS(=O)(=O)c3ccc(Cl)cc3)cccc2C1=O,121*,/,-1
C[C@@H]1CN([C@@H](C)CO)C(=O)Cc2cc(NS(=O)(=O)c3cccs3)ccc2O[C@@H]1CN(C)Cc1ccc(C(=O)Nc2ccccc2N)cc1,90*,/,0
CCn1c(SCC(=O)c2cccc([N+](=O)[O-])c2)nnc1-c1ccccc1F,2,0,-2
CC1(C)ONC(=O)N(c2ccccc2)C1=O,9,/,0
C[C@@H]1CN([C@H](C)CO)C(=O)c2cccc(NC(=O)Nc3ccc(C(F)(F)F)cc3)c2O[C@H]1CN(C)Cc1ccc(Cl)c(Cl)c1,104*,/,-6
Cn1c(=O)c2c(nc(NCCN)n2Cc2ccc(Cl)cc2)n(C)c1=O,17,2,2
COc1ccc(N(CN2C(=O)c3ccccc3C2=O)C(=O)c2ccccc2)cc1,32,/,0
C[C@@H]1CN([C@H](C)CO)C(=O)c2cccc(NC(=O)NC3CCCCC3)c2O[C@@H]1CN(C)C(=O)Nc1ccc(C(F)(F)F)cc1,67,/,/
O=C(c1ccccc1)N(c1ccccc1)c1ccccc1,39,/,-1
CCC(C)NC(=O)Cn1cnc2c1c(=O)n(C)c(=O)n2C (stereo not drawn),10,/,1
CC1(C)CC(=O)C=C(Sc2nc3cc(Cl)ccc3s2)C1,120*,3,-45
COc1ccc(NC(=O)Nc2cccc3c2O[C@H](CN(C)Cc2ccc(C(=O)Nc4ccccc4N)cc2)[C@H](C)CN([C@H](C)CO)C3=O)cc1,140*,/,-2
Cc1ccc(NC(=O)COc2ccc(C(=O)Nc3ccc(F)cc3)cc2)cc1,0,-7,/
CC(C)CC1NC(=O)C(CC(C)C)N(O[C@@H]2O[C@H](COC(=O)CCC(=O)O)[C@@H](O)[C@H](O)[C@H]2O)C1=O (stereo partly drawn),119*,-3,-6
COc1ccc(NC(=O)c2ccc3c(=O)n(CCc4ccccc4)c(=S)[nH]c3c2)cc1,-8,-2,4
COc1cc(/C=C/C(=O)NCC(O)c2ccc(O)cc2)ccc1O (stereo not drawn),/,-3,/
C[C@H]1CN([C@@H](C)CO)C(=O)Cc2cc(NC(=O)Nc3cccc4ccccc34)ccc2O[C@@H]1CN(C)Cc1ccc(C(=O)O)cc1,3,2,3
N#Cc1cc2c(OCC(O)CN3CCN(C(c4ccccc4)c4ccccc4)CC3)cccc2[nH]1 (stereo not drawn),116*,-7,/
COc1ccccc1NC(=O)COc1ccc(Cl)cc1CO,31,2,-1
O=C(/C=C/c1ccc(O)c(O)c1)OCCc1ccccc1,141*,1,-11
C[C@H]1CN([C@@H](C)CO)C(=O)Cc2cc(NC(=O)Nc3cccc4ccccc34)ccc2O[C@@H]1CN(C)Cc1ccncc1,16,-1,3
SMILES,NOMO-1 viab,STK33 kin inh,PD-1 reverse act
CCCc1ccc(-c2cc(C(=O)NCc3cccnc3)c3ccccc3n2)cc1,46,0,/
C[C@@H]1CCCCO[C@@H](CN(C)Cc2ccc(C(=O)Nc3ccccc3N)cc2)[C@@H](C)CN([C@H](C)CO)C(=O)c2cc(NC(=O)Nc3ccc(F)cc3)ccc2O1,111*,/,1
Cc1cccc(-c2nc3cc(NC(=O)COc4ccccc4[N+](=O)[O-])ccc3o2)c1,-20,1,0
CCOc1ccccc1NC(=O)c1ccsc1NC(=O)c1ccoc1C,5,2,0
CCCCn1c(NCc2ccc(OC)cc2O)nc2ccccc21,6,-2,/
N#Cc1cc2c(nc1SCCS(=O)(=O)c1nc3ccccc3s1)CCCC2,112*,0,-9
NC(=O)[C@@H]1[C@H]2C(=O)O[C@H](c3ccccc3)[C@H](c3ccccc3)N2[C@H](c2ccc(OCCO)cc2)[C@@]12C(=O)Nc1ccc(C#CC3=CCCCC3)cc12,/,9,/
Nc1cc(N)nc(SCc2n[nH]c(=S)n2-c2ccccc2)n1,-5,7,2
